Reference: the supplement of paper PMC6555819

How the values were obtained:
Assay in all cases: PBM binding z-score (relative to random genomic background probes); higher = stronger binding; sequences stand for … in GC…GCGATTGACAGCGTAGAATGAAGG
[1] = test system: RARb homodimer (NR concentration 270 nM)
Procedure, shortened: (§1)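 Binding z-scores were set against random background probes. The data came from custom Agilent 4×180K protein-binding microarrays carrying double-stranded probes with 34-nt variable regions, incubated 1 h with ligand-free nuclear receptor dimers. Partner-specific antibodies detected binding, and scanned fluorescence was regression-normalized.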

[2] = test system: RARg:RXRa (NR concentration 270 nM, RXRa partner concentration 90 nM)
Procedure, shortened: as §1

[3] = test system: RARg homodimer (NR concentration 270 nM)
Procedure, shortened: as §1

[4] = test system: RXRa DBDmut IVT, anti-RXR (DBD mutation: RXRa K156A/R161A, NR concentration 90 nM)
Procedure, shortened: as §1

[5] = test system: RXRa homodimer (NR concentration 180 nM)
Procedure, shortened: as §1

[6] = test system: THRa:RXRa (NR concentration 90 nM, RXRa partner concentration 90 nM)
Procedure, shortened: as §1

[7] = test system: THRa homodimer (NR concentration 90 nM)
Procedure, shortened: as §1

[8] = test system: VDR homodimer (NR concentration 270 nM)
Procedure, shortened: as §1

Sequence	PBM binding z-score [1]	PBM binding z-score [2]	PBM binding z-score [3]	PBM binding z-score [4]	PBM binding z-score [5]	PBM binding z-score [6]	PBM binding z-score [7]	PBM binding z-score [8]
CCTGCTAGGTCAATGGCCAGCTAAAGCAGCTCGC	2.64	3.43	3.65	1.05	1.79	1.98	0.178	-0.525
CCAGACAGGTGAGAAGTTAACTCAGCCTCGATTA	0.312	0.26	0.42	0.268	0.0935	0.0119	-0.003	-0.158
TAGGCTAGGTCATGGGCCAGTATACCACGCGAAC	2.94	4.33	4.94	0.455	3.29	3.11	1.2	0.234
GCATATATGTAATACAAGGTGAAAGTCCGATTGT	0.691	0.257	0.615	0.612	0.52	2.79	1.14	-0.0295
AGTTAAAGTTCACTAGGTAACGTAAGATTCAGCT	3.53	4.38	4.95	3.86	3.07	1.92	0.252	3.22
CCTTACGGGTCAATCCAGGTTATAGCATCGGAGT	3	4.49	4.17	1.75	4.31	4.93	0.547	1.32
TTACAAAGGTGAAGGTCGTTGATCCCTCTGTAGA	2.91	3.09	2.66	0.165	3.13	2.1	0.228	1.08
TCTCGGAGGACACGAAAGGTCAGAGCACGACATC	4.5	5.01	5.15	1.04	4.09	3.67	1.29	1.49
CGTGCAAGGTCATAGGAGGTCAGTGAAGACAGAT	5.38	7.04	7.51	4.08	7.22	5.44	2.87	4.63
ACAGACAGGTGAGTGAAGGTAACTAAGCTGGACG	0.0814	0.264	0.483	-0.523	0.122	1.38	-0.413	-0.429
ACAGACAGGTGCGTGAAGGTAACTCAGCTGGACG	-0.567	-0.319	-0.0259	-0.249	-0.0792	-0.227	-0.945	-0.569
CAAACTAGGTCAATAGGTCAAAGTCCGCTTCCCG	5.26	7.95	6.55	2.03	6.54	3.62	1.05	2.03
CCTACTCGGCCACGAAAGGTCATTGATTCAGTGA	4.79	4.8	4.78	0.99	5.02	3.53	1.03	2.62
CAAACTAGGTCAAGAGGTCGAAGTCCGCTTCCCG	4.4	6.21	5.88	1.72	5.59	3.34	1.01	2.2
GCGACTGGGGCATCAGCAGGTTACCTTAACTTAA	0.872	0.268	0.175	0.145	0.259	1.8	2.05	-0.071
CCTAGCAGGACAATCTGGGTCACTCAAGGCTTGA	2.13	1.2	1.42	0.379	1.09	3.07	0.761	0.0931
GCAGACAGGTGAAACGCAGGTCACTCAGGGTGGC	3.35	5.21	2.47	-0.32	2.43	3.6	0.663	0.199
ATATGTAGGTTATCTGGTCATTCAGTTTGCGCAT	1.34	1.39	1.15	1.08	1.46	0.737	0.562	1.07
TCTTGTAGATCAAGCATGTTAAGAAAGCCTGAGT	-0.365	-0.147	-0.0954	0.943	0.122	-0.0977	-0.856	0.128
CTCGAAAGGTCGGGCTCAGGTGAGTATACCAAAC	2.49	4.07	3.19	0.869	3	3.46	1.06	0.356
CCGACTGGGACAAGGTTACCATAACGCACAGCCA	0.97	0.731	0.756	-0.018	1.19	1.61	1.08	-0.0253
CCTACTGGGCCATTAGGTCATTGATATCAACGTT	2.8	2.38	2.12	0.292	1.04	2.63	2.27	1.01
CAAGCTAGGTCACGAAAGGTCAAAGTCGAATGAC	5.98	8.18	8.58	2.43	8.62	5.11	2.29	3.61
CCTACTGGGGCAAAAAGGTCATTGATGCCGATAA	4.23	4.99	4.5	0.866	4.63	2.9	0.176	3.13
TCATATAGGGAAAGGTGAAAGTCGAACGATATGA	1.48	1.49	1.17	0.835	2.02	1.01	-0.407	-0.12
AATACAGGGTCTTCGTAGGCCAGAGTACGCACAG	0.449	0.222	0.45	0.168	0.437	1.6	-0.387	0.396
CGTCCAAGGTCAGAGAGGTCAGAGAATGCCGAGT	5.37	6.29	7.09	3.52	6.16	4.53	2.72	5.54
GGCACGAGGGCAAAGTTGATAGCATCTGTCGACG	1.26	2.26	1.99	2.39	2.19	1.33	-0.552	1.29
